In the library only some 6.8% were active in any assay of this set; here they are far more common.
Spn PMK inh = S. pneumoniae PMK inhibitors, primary screen, biochemical, mevalonate pathway, pilot trial included. phosphomevalonate kinase (Streptococcus pneumoniae D39). 0.49% of 65,000 active. purified PMK, PK/LDH-coupled NADH absorbance 340 nm. AID 539, 2006. inhibition, % at 10 µM;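 active means top-ranked compounds by inhibition in the single 10 µM screen, taking a fixed number of the strongest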;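 further: 0% = full reaction with DMSO carrier and 100% = background rate without enzyme reaction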
Spn DPM-DC inh = S. pneumoniae DPM-DC inhibitors, primary screen, biochemical, PK/LDH-coupled NADH fluorescence | diphosphomevalonate decarboxylase (Streptococcus pneumoniae D39) | purified DPM-DC | calls only at 10 µM | 0.49% of 65,000 active | AID 556, 2006;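 active means the 320 compounds with the highest percent inhibition in the single-dose primary screen, excluding strongly autofluorescent ones, cut at about 32% in these data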;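 further: kinetic rate of NADH fluorescence loss reporting ADP formed by the decarboxylase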
MK inhibit = S. pneumoniae MK inhibitors, primary screen, biochemical, PK/LDH-coupled NADH absorbance; mevalonate kinase [Streptococcus pneumoniae D39]; purified MK, PK/LDH-coupled NADH absorbance 340 nm; inhibition, % at 10 µM; 0.48% of 65,000 active;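 active means ranked among the strongest by inhibition in the single 10 µM screen, a fixed top-ranked set picked for dose follow-up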
Fluor 339 460 = intrinsic fluorescence of library compounds, ex339/em460 – biochemical, MLSMR library, data from DPM-DC assay, artefact control, profiling panel; compound autofluorescence, ex339/em460 nm, NADH buffer; stronger effect = higher value; 1 = no-compound wells, NADH background; fluorescence fold increase at 10 µM; 5.5% of 65,000 active; AID 709, 2007;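 active means at 10 µM, mean starting fluorescence two-fold or more over control wells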;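 further: signal is the first read of a kinetic run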
NADH coupling = inhibitors of PK/LDH coupling enzymes, profiling panel, artefact control, biochemical, MLSMR library; coupled PK/LDH NADH assays, four targets; 0.02% of 65,000 active; AID 774, 2007; IC50, µM (series often up to 10 µM), without a hit: top-dose inhibition;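 active means single-dose screening hits from any of four coupled enzyme assays that gave an IC50 when retested across doses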;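 further: the DPM-DC format reads NADH fluorescence rather than 340 nm absorbance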
Abs 340nm = compound light absorbance at 340 nm, profiling panel, artefact control, biochemical, MLSMR library, data from PS, PMK, MK assays | compound absorbance at 340 nm, fold over control | fold change at 10 µM | 65,000 tested, under 10 active;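 active means at 10 µM dose, initial 340 nm absorbance at least 2 fold that of control wells; inactive means change under 2 fold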;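 further: initial absorbance extrapolated from kinetic A340 decline of NADH oxidation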
Active calls of the source: *; i = inactive; x = no result shown; + = active, no number.

SMILES	Spn PMK inh	Spn DPM-DC inh	MK inhibit	Fluor 339 460	NADH coupling	Abs 340nm
C=CCn1c(NCc2ccccc2)nc2ccccc21	25.0*	i	0.0	1.04	8.0%	0.99
COc1ccc2[nH]c(=O)c(CN(CCO)C(=O)c3ccccc3F)cc2c1	9.0	i	9.0	2.91*	11.0%	1.01
CCOc1ccc(S(=O)(=O)Nc2ccccc2C(=O)NCc2ccco2)cc1	12.0	x	0.0	4.92*	6.0%	1.02
COC(=O)c1cnn2c3c(c(C)nc12)CCCC3	24.0	x	3.0	4.83*	14.0%	0.99
CCOC(=O)c1[nH]c2ccccc2c1NC(=O)c1ccc(Br)o1	0.0	i	54.0*	0.91	20.0%	1.01
NC(=O)c1cc2ccc(O)cc2oc1=Nc1ccccc1	8.0	i	7.0	1.89	9.0%	1.07
CC1=C(C(=O)OC(C)C)C(c2cccnc2)C2=C(CCCC2=O)N1 (configuration not stated)	0.0	x	7.0	2.25*	4.0%	1.08
CC(=O)c1cccc(NC(=O)N2CCC(c3nnc(SCC(N)=O)n3C)CC2)c1	17.0	i	0.0	1.07	6.0%	0.99
CCCc1c(CC)c(=N)c2ccccc2n1C	3.0	x	8.0	3.45*	6.0%	1.12
Cn1nnnc1SCc1cn2cccnc2n1	14.0	x	2.0	3.28*	3.0%	1
Cc1ccc(S(=O)(=O)c2cc3c(=O)n4cccc(C)c4nc3n(CC3CCCO3)c2=N)cc1 (configuration not stated)	6.0	i	7.0	1.47	10.0%	1.01
O=c1cc(-c2ccncc2)oc2ccccc12	0.0	i	6.0	1.08	2.0%	1.08
O=C(Nn1c(C2CC2)nc2ccccc2c1=O)c1ccco1	55.0*	i	0.0	1.03	6.0%	0.99
O=C(COc1cnc2ccccc2n1)NCCC1=CCCCC1	11.0	+	2.0	1.99	16.0%	1.07
O=C(O)c1ccccc1NS(=O)(=O)c1ccc2c3c(cccc13)C(=O)N2	8.0	i	13.0	1.09	7.0%	1.01
Cc1c(N=Cc2cc3c(cc2Cl)OCO3)c(=O)n(-c2ccccc2)n1C	3.0	i	2.0	1.06	2.0%	1.2
COc1ccc(OC)c2c1CC(C)(C)NC2=O	0.0	x	3.0	2.12*	2.0%	1.06
Cc1cc(NCC2CCCO2)n2c(nc3ccccc32)c1C#N (configuration not stated)	1.0	x	5.0	2.47*	2.0%	1
COc1ccc(OCC(=O)N2CCN(c3nnc(-c4ccccc4)c4ccccc34)CC2)cc1	26.0*	i	1.0	1.13	9.0%	1.06
CCOc1ncccc1C(=O)OCC(=O)c1c(N)n(C)c(=O)n(C)c1=O	0.0	i	14.0	1.12	5.0%	1.02
CC(C)N1C(=O)CCC1C(=O)N1CCCc2ccccc21 (configuration not stated)	19.0	i	0.0	1.12	7.0%	1.02
O=c1c2c(nc3cc(-c4ccccc4)[nH]n13)CCC2	10.0	i	6.0	3.4*	12.0%	0.99
O=C(Nc1ccccc1C(=O)NCC1CCCO1)c1ccco1 (configuration not stated)	5.0	i	7.0	1.04	2.0%	1.01
CC(OC(=O)c1cc2sccc2n1C)C(=O)NCc1ccco1 (configuration not stated)	8.0	i	0.0	1.1	3.0%	1.03
O=C(C1CCN(c2ccc(N3CCOCC3)nn2)CC1)N1CCN(c2ccc(F)cc2)CC1	14.0	x	2.0	4.85*	8.0%	1.03
SMILES	Spn PMK inh	Spn DPM-DC inh	MK inhibit	Fluor 339 460	NADH coupling	Abs 340nm
Cc1onc(-c2ccccc2Cl)c1C(=O)Nc1cccc(-c2nc3ncccn3c2C)c1	12.0	x	0.0	5.18*	6.0%	1.02
CC1(C)CC(=O)c2c(nc3ccccc3c2N)C1	0.0	i	0.0	2.75*	4.0%	1.07
Cn1c2ccccc2c2c(C(=O)O)cn(C3CCCC3)c(=O)c21	2.0	x	10.0	2.13*	6.0%	1.01
CCn1cc(C(=O)O)c(=O)c2cc(F)c(N3CCNCC3)cc21	10.0	x	10.0	2.48*	4.0%	1.03
C=CCOn1c(=O)c(=O)n(OCc2ccccc2)c2ccccc21	12.0	i	5.0	1.1	6.0%	1.03
COc1ccc(C2C3=C(CC(C)(C)CC3=O)N(CCN3CCOCC3)C3=C2C(=O)CC(C)(C)C3)cc1	0.0	i	0.0	3.36*	6.0%	1.02
O=C(NCCCN1CCOCC1)c1cc2c(=O)[nH]c3ccccc3c2s1	4.0	x	9.0	4.73*	7.0%	1.11
CC(C)N(C)C1CCN(C(=O)Nc2ccc(Cl)c(Cl)c2)CC1	9.0	i	0.0	1.06	3.0%	0.99
CCc1ccc2[nH]c(=O)c(CN(CCCN3CCOCC3)C(=O)Nc3ccccc3)cc2c1	11.0	i	5.0	1.35	5.0%	1.02
O=c1oc(-c2ccccc2)nc2c1cnn2-c1ccccc1	0.0	i	6.0	1.07	5.0%	1.06
COc1cc(OC)cc(C(=O)N2CCN(C(=O)c3cccc(F)c3)CC2)c1	8.0	i	9.0	1.08	6.0%	1.02
CCOC(=O)CSc1nnc(-c2cccnc2)n1Cc1ccccc1	3.0	i	9.0	1.04	5.0%	0.97
CCOC(=O)c1sc(=NC(=O)c2cc(OC)c(OC)c(OC)c2)n(C)c1C	9.0	x	6.0	4.35*	8.0%	1.14
CCC(C)(C)n1nnnc1C(c1cc2cc(C)ccc2[nH]c1=O)N1CCCC1 (configuration not stated)	11.0	i	15.0	1.42	7.0%	1.03
CCCCOc1ccc(-c2nnc(-c3ccncc3)o2)cc1	15.0	i	10.0	3.02*	14.0%	1.02
CCn1ncc(C2=NOC(C(=O)Nc3cc(OC)c(Cl)cc3OC)C2)c1C (configuration not stated)	2.0	i	0.0	1.06	1.0%	1.03
CC1(C)CC(=O)c2cc(OCC(=O)NCCCN3CCN(c4ccccc4F)CC3)ccc2O1	13.0	x	0.0	3.42*	2.0%	1
Cc1ccc(OCc2nc(C#N)c(NCc3ccco3)o2)cc1	16.0	i	5.0	1.1	7.0%	1.01
